Nine molecules from PubChem BioAssay (NCI) can be followed below.

Assay in all cases: NCI-60 one-dose screen, 48 h (100 = growth as untreated, 0 = no growth, -100 = all killed)
Common to all, as to conditions: 10 µM unless noted

Assay [1] deals with SR leukemia.
Assay [2] deals with RPMI-8226 leukemia.
Assay [3] relates to OVCAR-8 ovarian.
The test system of assay [4] is OVCAR-5 ovarian.
The test system of assay [5] is SK-OV-3 ovarian.
For assay [6], the system named is IGROV1 ovarian.
Assay [7] deals with OVCAR-3 ovarian.
In assay [8] the test system is HS 578T breast.
The test system of assay [9] is NCI/ADR-RES ovarian.
For assay [10], the system named is T-47D breast.
In assay [11] the test system is MDA-MB-435 melanoma.
The subject of assay [12] is SW-620 colon.
Assay [13] deals with HCT-116 colon.
The test system of assay [14] is HCC-2998 colon.
Assay [15] relates to KM12 colon.
The test system of assay [16] is BT-549 breast.
Assay [17] concerns MCF7 breast.

SMILES strings stand for the structures. Compounds without any hit were thinned out: in the full panel of roughly 83,000, 20% have a hit.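 Testing used 96-well plates and a 48-hour single-concentration exposure. Example: -40 means 40% of the starting cells died.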 A number with no mark means an inactive call. Activity calls are given as the source filed them. The calls were made as follows: active = growth percent below 10; inactive = the rest.

`C=CC(=O)N1CC=C(c2cc3c(N[C@H](C)c4ccccc4)ncnc3[nH]2)CC1`: the growth in assay [1] is 66.7%; in [2], 85.8%; in assay [3], 85.8%; in assay [4], 37.5%; in assay [5], 47.4%; in assay [6], 6.95% (active). For the same molecule, the growth is 70.3% in assay [7]; 39.9% in assay [8]; 89.5% in assay [9]; 71.6% in [10]; 95% in [11]; 87% in assay [12]. For the same molecule, the growth in [13] is 86.1%; in [14] it was 89.6%; in assay [15], 98.9%.

As to `CC1(C)CC[C@]2(C(=O)N3CCOCC3)CC[C@]3(C)C(=CC[C@@H]4[C@@]5(C)C/C(=C/c6ccccn6)C(=O)C(C)(C)[C@@H]5CC[C@]43C)[C@@H]2C1`, the growth is 22.5% in assay [1]; 15.9% in assay [2]; 77.9% in [3]; 88.4% in [4]; 108% in [5]; 65.3% in [6]. The growth was 70.2% in [7]; 81.6% in assay [8]; 81.4% in assay [9]; 53.4% in assay [10]; 70% in assay [16]; 68.6% in assay [11]. For the same molecule, the growth in [17] is 44%; in assay [13], 34.9%; in assay [14], 81.4%; in assay [15], 72.4%.

On to `COc1ccc(/C=C/C(=O)c2cc(S(N)(=O)=O)c(OC)cc2OC)cc1`, for which the growth was 23.4% in [1]; 60.9% in assay [2]; 93% in [3]; 98.3% in [4]; 97.2% in assay [5]; 81.8% in assay [6]. In addition, the growth in assay [8] is 89.1%; in [9], 85.8%; in [10] it was 50.3%; in assay [16] it was 82.8%; in assay [11], 53.3%; in assay [12] it was 46.6%. In addition, the growth is 44.3% in assay [17], 65.1% in assay [13], 83.2% in assay [14] and 40.9% in assay [15].

With `O=C(CN1CCN(c2cc(=O)n(-c3ccccc3)c3ccccc23)CC1)Nc1nc(-c2ccc(Cl)cc2)cs1`, the growth in [1] was 56.8%; in assay [2] it was 36.7%; in assay [3], 59.4%; in assay [4], 93.1%; in assay [5], 71.4%; in [6], 65.5%. In addition, the growth in assay [7] is 67.1%; in assay [8] it was 92.8%; in assay [9] it was 54.9%; in assay [10] it was 24.3%; in assay [16], 46.5%; in assay [11], 49.8%. The growth is 74.3% in [12]; 20.1% in [17]; 35.8% in assay [13]; 92.4% in assay [14]; 64.7% in assay [15].

For the molecule `CC(=O)Nc1cccc(Nc2nc(N[C@H](C)c3ccccc3)c3ccccc3n2)c1`, the growth in [1] was -7.47% (active); in [2], -20.3% (active); in [3], 74.8%; in assay [4], 70.6%; in assay [5], 94.8%; in [6], 51.8%. The growth in assay [7] is 55.9%; in assay [8], 80.5%; in assay [9] it was 39.1%; in assay [10] it was 78.8%; in [11], 24.3%; in [12], 61.5%. Further, the growth in [17] was 27.8%; in [13], 31%; in [14], 88.7%; in assay [15], 55.9%.

As for `CCN1CCN(Cc2cn(-c3ccc(S(N)(=O)=O)cc3)nn2)CC1`, the growth in [1] was 102%; in [2], 109%; in assay [3] it was 102%; in assay [4], 108%; in [5], 105%; in assay [6] it was 107%. For the same molecule, the growth in assay [7] was 112%; in assay [8], 102%; in assay [9], 111%; in [10] it was 105%; in [16], 130%; in assay [11], 107%. Besides, the growth in assay [12] is 106%; in assay [17], 97.4%; in [13], 103%; in assay [14], 106%; in assay [15], 104%.

`COc1cc2nc(Cl)nc(Nc3cccc(C4=Nc5c(N)nc(N)nc5NC(c5ccc(Cl)cc5)C4)c3)c2cc1OC` (stereo unspecified): the growth in assay [1] is -8.05% (active); in assay [2], -18.9% (active); in assay [3], 29.1%; in assay [4], 114%; in assay [5], 124%; in [6] it was 87.9%. Besides, the growth in assay [7] is 62.6%; in assay [8] it was 88.6%; in assay [9], 80.1%; in assay [10] it was 81.7%; in assay [16], 85.2%; in assay [11], 6.34% (active). Moreover, the growth was 11.2% in [12]; 13% in assay [17]; -44.8% (active) in [13]; 4.35% (active) in [14]; 14.1% in assay [15].

Take `O=C(Nc1ccc2c(ccn2Cc2ccccn2)c1)c1cnccn1`: the growth in assay [1] was 92.7%; in [2], 93.7%; in assay [3] it was 105%; in assay [4], 96.8%; in assay [5], 109%; in assay [6], 79.7%. The growth is 110% in [7]; 104% in assay [8]; 107% in assay [9]; 101% in assay [10]; 100% in assay [11]; 93.7% in [12]. Moreover, the growth in [13] is 100%; in [14], 115%; in [15] it was 100%.

Regarding `COc1cccc(N2CCN(c3ncnc4c3[nH]c3ccc(F)cc34)C[C@H]2C)c1`, the growth is 46.4% in [1]; 19.2% in assay [2]; 22% in assay [3]; 91.4% in assay [4]; 68% in [5]; 59.5% in assay [6]. Also, the growth in assay [7] was 69.4%; in assay [8], 72.9%; in [9], 17%; in assay [10] it was 14.6%; in [16] it was -3.9% (active); in [11], 19.4%. Further, the growth was 95.9% in [12]; 37.2% in [17]; 41.9% in assay [13]; 96.8% in assay [14]; 54.5% in assay [15].
